In PubChem BioAssay (Tox21):
Unmarked numbers belong to inactive results. The call rests on the fitted dose curve; in most records, active means well fitted activation curve with a large enough effect in the repeat runs; inconclusive means weak or mixed curves; inactive means flat fitted curve, though single readings scatter.

assay: A CellTox Green Cytotoxicity Assay to monitor cytotoxicity in HepG2 cells - 0 hour (AID 1224882); settings: CellTox Green fluorescence; series mostly up to 76.8 µM; cytotoxicity: at the top concentration; further: nearly all actives have a fitted effect of over 35% in size
Summary of the method: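 Fluorescent DNA-binding dye, 600 HepG2 cells/well, 5 h preincubation then compound in DMSO; same plates read at 0–40 h, 37 C.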
On the % scale 0 is the no-effect control and ±100 the full control effect.

Row | SMILES | cytotoxicity
1 | CC(C(=O)O)c1ccc2c(c1)Cc1cccnc1O2 (stereo not drawn) | -12% [at 35.3 µM]
2 | Cc1cc(SC2=C(O)C[C@@](CCc3ccc(N)cc3)(C(C)C)OC2=O)c(C(C)(C)C)cc1CO | -9.42%
3 | Oc1ccc(CCNCCCCCCNCCc2ccccc2)cc1O | 1.2% [at 35.3 µM]
4 | CCN(CCCCOC(=O)c1ccc(OC)c(OC)c1)C(C)Cc1ccc(OC)cc1 (stereo not drawn) | 0.0234% [at 35.3 µM]
5 | O=Cc1ccc(Cl)c([N+](=O)[O-])c1 | 4.14%
6 | CC(C)CCCCCCCOC(=O)c1ccc(C(=O)OCCCCCCCC(C)C)c(C(=O)OCCCCCCCC(C)C)c1 | -0.474%
7 | Cc1ccc(NC(=O)c2ccc(CN3CCN(C)CC3)cc2)cc1Nc1nccc(-c2cccnc2)n1 | -10.7% [at 35.3 µM]
8 | O=S(=O)(O)c1cc(Cl)c(Cl)cc1Cl | 11.1%
9 | Cc1nc(C)c(C)nc1C | -0.172%
10 | CCn1nc(Cc2ccccc2)cc1C1CCN(C[C@H]2C[C@H](N(C)[C@@H](C(=O)O)C(C)C)C[C@@H]2c2cccc(F)c2)CC1 | -1.27%
11 | O=C(Cl)c1cc(Cl)cc(Cl)c1 | 0.878%
12 | O=C(N[C@@H](Cc1ccccc1)[C@@H](O)C(=O)N1C[C@@H](O)[C@@H](O)C1)c1cc2cc(Cl)ccc2[nH]1 | 1.43%
13 | CC(C)(C)NCC(O)COc1ccc(NC(=O)NC2CCCCC2)cc1 (stereo not drawn) | -2.78% [at 35.3 µM]
14 | CC(C)(C)c1ccc(CCC=O)cc1 | 0.359%
15 | CC(C)(Cc1c[nH]c2ccccc12)NCC(O)COc1ccccc1C#N (stereo not drawn) | 1.31% [at 35.3 µM]
16 | CCOC(=O)CC(O)(CC(=O)OCC)C(=O)OCC | -3.11%
17 | CCCC(=O)OCCC(C)C | 1.69%
18 | CC1=C(C)C(=O)C(CCCCC#CCCCC#CCO)=C(C)C1=O | -1.89% [at 35.3 µM]
